# The sample as a whole holds a higher share of hits than the screen did.
# NRP1-CendR mod: modulators of CendR peptide binding to NRP-1, primary screen, biochemical, fluorescence polarization, uHTS | Neuropilin-1 (Homo sapiens), O14786 | FAM-RPARPAR peptide binding to NRP-1 | inhibition, % at 25 µM | 0.85% of 360,000 active;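 active = inhibition or corrected inhibition above about 18%, plus a signal ratio from 0.5 to 1.5, limit read from the data, passing the limit was not always enough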
# ARNT TACC3 PPI: disruptors of ARNT/TACC3 protein interaction, primary screen, biochemical, AlphaScreen, single concentration. Transforming acidic coiled-coil-containing protein 3 (Homo sapiens), Q9Y6A5. AlphaScreen His-ARNT PAS-B/GST-TACC3 binding, luminescence; TACC3 fragment carries E629A point mutation. inhibition, % at 9.99 µM. 0.66% of 390,000 active. AID 623870, 2012;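 active = mean inhibition of replicates at least 50% and at least half of replicates each reaching 50%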;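 also: 0% = complete ARNT plus TACC3 wells and 100% = ARNT alone without TACC3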
# ERp5 inh: inhibitors of ERp5-driven insulin aggregation, primary screen, biochemical, turbidity, absorbance 650 nm, single point. 90 min. inhibition, % at 9.99 µM. 0.05% of 350,000 active. AID 651711, 2012;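 active = mean replicate inhibition above about 25%, with every replicate also reaching it, limit read from the data, passing the limit was not always enough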
# PglD inh: C. jejuni PglD acetyltransferase inhibitors, primary screen, biochemical, DTNB colorimetric, single point | 0.098% of 360,000 active | UDP-N-acetylbacillosamine N-acetyltransferase PglD (Campylobacter jejuni) | purified PglD enzyme, DTNB colorimetric CoA detection | inhibition, % at 12.5 µM; in the data active = inhibition above about 16%, passing the limit was not always enough
# ALR H2O2 inh: inhibitors of human ALR sulfhydryl oxidase, primary screen, biochemical, H2O2 detection, HRP-luminol luminescence, single point; 3.8% of 290,000 active; inhibition, % (no concentration beside the values); purified ALR, DTT oxidation; FAD-linked sulfhydryl oxidase ALR (Homo sapiens), P55789; AID 485317, 2010;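 active = mean replicate inhibition above about 79%, with every replicate also reaching it, limit read from the data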
# PDI inh: inhibitors of human PDI, primary screen, biochemical, turbidity, single point, plate reader; Protein disulfide-isomerase (Homo sapiens), P07237; PDI insulin aggregation turbidity, A650, 90 min; inhibition, % at 10 µM; 0.052% of 350,000 active; AID 588391, 2011;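 active = mean inhibition across replicates of 30% or more, whatever share of single replicates reach that level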
# Target sequence (P07237 whole entry, looked up): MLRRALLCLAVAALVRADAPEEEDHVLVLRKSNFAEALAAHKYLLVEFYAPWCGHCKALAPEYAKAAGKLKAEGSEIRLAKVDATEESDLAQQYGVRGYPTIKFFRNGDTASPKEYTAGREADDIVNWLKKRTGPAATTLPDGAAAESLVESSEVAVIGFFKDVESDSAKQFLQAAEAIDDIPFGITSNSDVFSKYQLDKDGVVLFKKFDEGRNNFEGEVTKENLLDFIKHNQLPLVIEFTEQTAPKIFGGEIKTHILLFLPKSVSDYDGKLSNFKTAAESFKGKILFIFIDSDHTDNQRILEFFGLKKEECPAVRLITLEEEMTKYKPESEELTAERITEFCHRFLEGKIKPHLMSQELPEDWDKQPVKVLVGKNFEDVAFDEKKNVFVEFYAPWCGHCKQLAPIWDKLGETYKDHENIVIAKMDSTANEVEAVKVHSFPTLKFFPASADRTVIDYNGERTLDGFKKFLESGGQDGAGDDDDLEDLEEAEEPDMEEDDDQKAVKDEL
# * = called active by the depositor; ? = inconclusive; · = no result given.
SMILES,NRP1-CendR mod,ARNT TACC3 PPI,ERp5 inh,PglD inh,ALR H2O2 inh,PDI inh
O=C(O)C[C@@H]1CC[C@H](NC(=O)Nc2cc(F)ccc2F)[C@@H](CO)O1,·,-11,9,2,·,·
C[C@H](CO)N1C[C@H](C)[C@H](CN(C)C(=O)c2ccccc2)Oc2cc(C3=CCCCC3)ccc2S1(=O)=O,·,6,1,-29,·,·
COC(=O)c1c(NC(=O)CCc2ccc(C)o2)sc(C)c1C,-12,-10,·,13,97*,5
Cn1cccc1CC(=O)NNC(=S)NC(=O)c1ccc(F)cc1,-1,26,3,·,95*,4
CCN1CCCc2cc(CN(CCN3CCOCC3)C(=S)Nc3cc(F)cc(F)c3)ccc21,-13,11,-2,-5,94*,-2
CC(=O)NC[C@H]1[C@H](c2ccc(-c3cccnc3)cc2)[C@H](CO)N1C(=O)C1CCC1,·,-4,·,1,·,·
COCCCNC(=S)N/N=C/c1ccc(O)cc1O,-7,84*,11,2,70,2
O=C(C[C@H]1C[C@H]2c3cc(NC(=O)NC4CCCC4)ccc3O[C@H]2[C@H](CO)O1)NCc1ccc(-c2ccccc2)cc1,·,-1,-1,2,·,·
COc1ccccc1-c1ccc([C@@H]2[C@@H](CO)N3CCCCN(C(=O)NC4CCCC4)C[C@H]23)cc1,·,2,?,2,·,·
COC(=O)CCCC1=CC2=CC(=O)C(C)(OC(=O)c3cccs3)C(=O)C2=CN1CCc1ccccn1 (stereo unspecified),12,10,-1,3,-56,-5
CC(/C=N\NC(=O)c1cccnc1)c1ccccc1 (stereo unspecified),33*,15,4,·,9,2
COc1cc(OC)cc(C(=O)NC(=S)NNC(=O)[C@H]2C[C@@H]2c2ccccc2)c1,-1,17,6,-2,99*,-1
COc1ccc(C(=O)N2CCCC(Nc3ccc(C)c(C)c3)C2)c(OC)n1 (stereo unspecified),3,-3,1,3,83*,-7
O=C(C[C@H]1C[C@H]2c3cc(NC(=O)NC4CCCCC4)ccc3O[C@H]2[C@@H](CO)O1)NCCc1ccccc1,·,·,2,·,·,·
Cc1cc(C)c(S(=O)(=O)/N=C2/C=C(SCC(=O)O)C(=O)c3ccccc32)cc1C,-83,74*,·,·,·,-1
COc1ccccc1NC(=O)c1nc(S(=O)(=O)Cc2ccccc2)ncc1Cl,8,-8,-8,2,4,3
COc1cc(NCc2ccccc2)c2ncn(C(C)C)c2c1,5,14,-3,0,98*,-2
CS/C(=C\[N+](=O)[O-])Nc1ccccc1,16,3,·,-7,80*,-9
COc1ccc(-c2nc(CS(=O)(=O)CC(=O)NC3CCCCC3C)c(C)o2)cc1 (stereo unspecified),3,0,6,·,23,-10
C[C@@H]1CN([C@@H](C)CO)C(=O)c2cc(-c3cccc(C#N)c3)cnc2O[C@@H]1CN(C)C(=O)c1cnccn1,·,-15,-2,0,·,·
Fc1ccc(C2NC(=S)NC3=C2N2CCC3CC2)cc1 (stereo unspecified),16,0,2,3,2,-4
COC(=O)c1ccc(/C=C(\C#N)C(=O)NC(C)c2ccccc2)cc1 (stereo unspecified),5,3,0,·,87*,7
Nc1cccc(-c2cn3cccnc3n2)c1,-3,0,7,7,99*,-1
CN(c1ccccc1)S(=O)(=O)c1ccc(C(=O)Nc2nnc(C3=COCCO3)o2)cc1,15,37,0,6,98*,-13
CNC(=S)NNC(=O)c1sccc1OCc1ccc(Cl)cc1Cl,-11,-3,·,-2,-3,0
SMILES,NRP1-CendR mod,ARNT TACC3 PPI,ERp5 inh,PglD inh,ALR H2O2 inh,PDI inh
C[C@H](CO)N1C[C@H](C)[C@@H](CN(C)C)Oc2ccc(NC(=O)CCC(F)(F)F)cc2CC1=O,·,-5,-3,2,·,·
CN1C(=O)c2cc(NC(=O)c3cccc(F)c3)ccc2OC[C@H]2O[C@@H](CC(=O)Nc3ccccc3)CC[C@H]21,·,9,0,5,·,·
CCOC(=O)CSc1nnc(NCC(=O)OC(C)C)c(=O)[nH]1,16,-4,·,8,97*,0
CC(=O)c1cccc(NC(=O)CSc2ncc(C(=O)Nc3ccccc3)c(=O)n2C)c1,-4,-3,4,-2,99*,-5
COc1ccccc1CNC(=O)c1cc(-c2ccccc2C)nn1CC1CC(c2cccnc2)=NO1 (stereo unspecified),25,4,·,2,-5,-5
O=C(/C=C/c1ccc(O)c(O)c1)NC(=O)c1ccccc1O,-72,36,3,-3,96*,·
C[C@H](CO)N1C[C@H](C)[C@H](CN(C)C(=O)Cc2ccccc2)Oc2cc(-c3ccccc3)ccc2S1(=O)=O,·,6,0,1,·,·
C=C(C)C(=O)NNc1ccccc1,-3,-5,4,·,31,-3
O=C(C1CCCCC1)N1CC2(C1)[C@@H](c1ccccc1)[C@@H](CO)N2Cc1ccccc1F,·,·,-3,·,·,·
CCCNC(=O)N(C)C[C@@H]1Oc2ncc(C#CCc3ccccc3)cc2C(=O)N([C@@H](C)CO)C[C@@H]1C,·,·,4,-1,·,·
O=C(NNC(=O)C1CCN(c2ncccn2)CC1)c1ccc(F)cc1,42*,8,1,-3,-1,-11
O=C(N[C@@H]1C=C[C@H](CC(=O)N2CCCCC2)O[C@@H]1CO)c1ccccn1,·,17,4,40,·,·
C/C=C/c1ccc([C@H]2[C@H](CO)N(C(=O)c3cnccn3)C23CN(C(=O)C2CC2)C3)cc1,·,·,-3,·,·,·
CCCCSC1(SCCCC)N=C(N)C2(C#N)C(c3ccccc3)NC(C)=CC12C#N (stereo unspecified),16,56*,·,-3,·,-16
O=c1[nH]c(/C=C\c2ccc(O)c(O)c2)nc(O)c1[N+](=O)[O-],30,37*,4,4,99*,-4
COC1=C(Nc2ccc(O)cc2)C(=O)c2ccccc2C1=O,19,35,-3,·,99*,-6
CC1(C)Cc2ccccc2C(Nn2cnnc2)=N1,-2,0,-3,-1,-4,4
O=C(Cn1ccc(NC(=O)OCc2ccccc2)nc1=O)NCCN1CCOCC1,38*,4,2,7,-2,-4
O=[N+]([O-])c1cc(F)c2cccnc2c1O,-3,70*,-4,-7,22,-10
